# The full ranking holds about 33,000 sequences; the median of “E-score (-0.5 to 0.5)” is about -0.041, and the highest 2% start at about 0.37. The sample as a whole holds a higher share of the highest values than the screen did.
# Target: T1, Ecm22 (UniProt Q05958)
# T1 sequence: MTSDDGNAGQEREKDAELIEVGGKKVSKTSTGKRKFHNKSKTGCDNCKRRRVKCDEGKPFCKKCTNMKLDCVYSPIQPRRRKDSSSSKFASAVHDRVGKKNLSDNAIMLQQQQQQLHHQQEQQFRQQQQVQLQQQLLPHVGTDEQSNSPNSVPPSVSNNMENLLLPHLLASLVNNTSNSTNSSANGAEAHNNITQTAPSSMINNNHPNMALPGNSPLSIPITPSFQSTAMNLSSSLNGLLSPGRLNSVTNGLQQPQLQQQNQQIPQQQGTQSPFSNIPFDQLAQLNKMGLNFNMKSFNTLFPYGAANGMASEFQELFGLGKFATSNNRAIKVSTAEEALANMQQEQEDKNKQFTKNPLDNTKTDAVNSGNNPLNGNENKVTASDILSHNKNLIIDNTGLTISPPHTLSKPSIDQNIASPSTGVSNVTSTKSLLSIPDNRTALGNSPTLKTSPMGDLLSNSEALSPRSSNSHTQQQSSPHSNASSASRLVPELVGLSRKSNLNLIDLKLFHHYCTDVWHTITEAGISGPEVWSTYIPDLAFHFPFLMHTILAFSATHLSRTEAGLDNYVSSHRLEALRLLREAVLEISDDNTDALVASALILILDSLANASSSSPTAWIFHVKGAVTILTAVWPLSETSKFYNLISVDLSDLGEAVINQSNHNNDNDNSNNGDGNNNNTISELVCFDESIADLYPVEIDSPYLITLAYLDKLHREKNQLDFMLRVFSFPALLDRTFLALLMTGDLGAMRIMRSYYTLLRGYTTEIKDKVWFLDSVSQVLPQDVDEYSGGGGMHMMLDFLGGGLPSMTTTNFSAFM
# Experiment: PBM E-score (8-mer binding enrichment) (E-score (-0.5 to 0.5)); higher = stronger / more preferred TF binding
# Conditions: protein concentration: 200 nM; construct: GST-full length
# Method in brief: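 For each ungapped eight-base word taken together with its reverse complement, the Universal PBM Analysis Suite assigned an E-score. Binding data came from GST-tagged yeast transcription factors, applied at about 100-200 nM, on universal all-10-mer Agilent arrays made double-stranded by primer extension. Fluorescent anti-GST marked bound protein, and scans were normalised with masliner.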
row,Sequence,PBM E-score
1,AATATACG,0.461
2,TAACGATA,0.367
3,GTTCGTTA,0.356
4,CGAGTACG,0.392
5,CTATCGTA,0.406
6,CGAACGAA,0.393
7,GCAACGAA,0.406
8,ATGCGAGA,0.302
9,AGACCTTG,-0.252
10,GATACGTA,0.253
11,CCGAGCGA,0.237
12,CATGCGGG,-0.05
13,CCACAGTC,-0.189
14,AACGTACG,0.378
15,GTATGAAC,0.234
16,GACGTTAA,0.0928
17,GAGAACGA,0.422
18,GGGGCAGA,-0.0715
19,GCTTACAA,-0.144
20,ACGTTTAC,0.304
21,CAACGATC,0.175
22,TGCGAGCA,0.238
23,CGCGATCA,0.179
24,TACGAATA,0.43
25,AACGATCA,0.346

row,Sequence,PBM E-score
1,ATCGTTGC,0.347
2,ATACGAAT,0.45
3,CCTCATAG,-0.183
4,AACGAGCC,0.442
5,CTGCCTCA,-0.257
6,AAGCGCAC,0.0929
7,CGGTTTTA,0.072
8,CGAAACCA,0.28
9,ACGGGAGA,0.0694
10,ATTCCCAG,-0.0258
11,ACCATTTG,-0.0622
12,CCGAGGAA,0.0818
13,GCTTGAGA,-0.0858
14,CCAGGGCA,-0.108
15,ACCGTAAC,0.231
16,ACTTTTAT,-0.217
17,CTACGATA,0.311
18,ATGCCATA,0.0201
19,ATCTCGGC,0.0673
20,CAGATATC,-0.0887
21,GGTACACA,-0.126
22,ATCTTTTC,-0.0858
23,GATTCGTA,0.45
24,GGTACAAC,0.0714
25,CGGACTGC,-0.0684

row,Sequence,PBM E-score
1,ACTCGGAT,0.318
2,CCACTCGC,0.184
3,AGTACAAG,0.0646
4,ACGTCGTC,0.175
5,CTGACCCA,-0.312
6,CCCAACCA,0.0792
7,ACGGTTTA,0.0698
8,CCAGTCAA,-0.166
9,TCGTTCAA,0.448
10,CCGCGCTA,0.0135
11,CACCATGG,-0.173
12,CCGAGTAC,0.24
13,ACACGGCG,-0.0862
14,GTGTATAA,-0.026
15,CAGGCTGC,-0.272
16,CCGTATGA,0.396
17,AGGCCGTA,0.384
18,CTTCTAAA,-0.0244
19,CGCGATAG,0.135
20,CAGGTACA,-0.23
21,GTCGGTTA,0.369
22,AACGTTCA,0.0914
23,GGTACGTA,0.319
24,ACACGGTG,-0.0453
25,AACCTAGC,-0.09

row,Sequence,PBM E-score
1,AATAAACA,0.0258
2,CCTCGTCA,0.232
3,GGTATAGA,-0.0121
4,TTCGACAA,0.0503
5,ATTGTAGA,0.0824
6,TGTACCAA,0.036
7,CACGAGCC,0.143
8,GACGACAA,0.155
9,TCCAGGGA,-0.173
10,AAAGGCTT,-0.177
11,TCGTACCA,0.488
12,ATCGAGGA,0.115
13,CACGTTAA,0.00208
14,ACTATACG,0.463
15,GCGGTAAA,0.173
16,AACTTGGT,0.0861
17,AGTATACA,0.0981
18,GTACGCGA,0.327
19,CATTCGTC,0.112
20,CTCTCGTC,0.0625
21,ACGAGTCT,0.324
22,AGGACCAT,0.00977
23,CGCCAGAC,0.00345
24,CATTAGGG,-0.168
25,ACGAGCCC,0.365

row,Sequence,PBM E-score
1,GGAAATCC,-0.00159
2,ACGCCAGG,0.0457
3,AAACTGTG,-0.214
4,ATCTGCGG,-0.00985
5,ATCGTGGG,-0.0631
6,AGACTCAC,-0.22
7,ATCTACGA,0.304
8,ATATGGAT,0.133
9,AAACGACG,0.465
10,AGCTAACA,-0.248
11,GTGGAACA,0.0214
12,GTACGGCA,0.395
13,ACGAGCGG,0.386
14,AAACGGTT,0.262
15,CCACGAAC,0.201
16,ACGACCCT,0.331
17,AACGACAT,0.434
18,AAGTTTTC,0.0919
19,AGTTTAAC,0.09
20,ATCGAATA,0.138
21,GCTGGCAC,-0.325
22,AGGAAATG,-0.11
23,CTCGTAAC,0.428
24,CCAACGAC,0.0154
25,CGCTCGTA,0.467

row,Sequence,PBM E-score
1,CCGCTACG,0.339
2,GGCTAGTA,-0.00889
3,CGGGACAC,-0.0319
4,CGTATGGC,0.4
5,AAGGTACG,0.434
6,CAGCCGGC,0.0272
7,GCCTCGTA,0.481
8,AAGAACGG,0.243
9,CTACGAAC,0.369
10,GGCATCCC,-0.315
11,AGTATACC,0.0306
12,GACGATTA,0.0551
13,TCCTGAAA,-0.00548
14,GCATACAA,0.0278
15,CCTAAACG,0.407
16,GTACGGTA,0.385
17,CACGAGCG,0.201
18,AAACGAGC,0.482
19,AGTTCCAC,0.0665
20,CTCAACAG,-0.193
21,CGGCTCAC,-0.0852
22,AAGAGTAG,-0.211
23,GCTTCGCA,0.193
24,CTCGTTAC,0.371
25,ATAGCTCC,-0.169

row,Sequence,PBM E-score
1,AGGAGGAT,-0.157
2,ACAAACGA,0.445
3,CTTACGCC,0.0486
4,AGGAAACG,0.281
5,ATTTACGG,0.31
6,CCGAACAA,0.127
7,CGGTACCG,0.234
8,GAACGAGC,0.483
9,ACTTCGTG,0.116
10,AGAACCCC,-0.179
11,GTCCAGCA,-0.169
12,GCCGTAGC,0.163
13,CGATAAAC,0.259
14,AGAACAAA,0.0892
15,ACACAGTA,-0.0309
16,CTCAGTTA,-0.187
17,ACACTGCG,0.0708
18,GTGTACGA,0.481
19,TAGAACCA,0.00176
20,GGAGCACA,-0.107
21,GCGACGTA,0.265
22,TAAACGGA,0.433
23,CCGCTATC,0.0478

# From the supplement of paper PMC3334620
